The entries come from a sample that favours hits as a whole.
Menin MLL FP TR: inhibitors of human menin-MLL interaction, mutant MLL peptide; O00255; Menin + Texas Red MLL mutant peptide, fluorescence polarization; Potency, µM (titrated, usually from 61.6 µM), actives largely listed as inhibitors; actives 0.23% (n = 270,000); active means well fitted inhibition curve with a large enough effect in the polarisation, with a control signal flat, not every such curve was filed as active; inconclusive means small, poorly fitted or top-dose-only effect, or effect the other way, or a change in a side signal; inactive means no such curve, though single readings can be large or run the other way; the % refers to the polarisation
RGS12 GoLoco inh: RGS12 GoLoco-Gai1 interaction inhibition; Gai1:RGS12 GoLoco peptide FP, rhodamine, 10 min; actives 0.44% (n = 230,000); Potency, µM (top dose mostly 61.6 µM), hits mostly inhibitors; P63096; active means well fitted inhibition curve with a large enough effect, not every such curve was filed as active; inactive means no such curve, though single readings can be large or run the other way; further: nearly all actives have a fitted effect of over 30% in size
Target sequence (P63096 whole entry, looked up): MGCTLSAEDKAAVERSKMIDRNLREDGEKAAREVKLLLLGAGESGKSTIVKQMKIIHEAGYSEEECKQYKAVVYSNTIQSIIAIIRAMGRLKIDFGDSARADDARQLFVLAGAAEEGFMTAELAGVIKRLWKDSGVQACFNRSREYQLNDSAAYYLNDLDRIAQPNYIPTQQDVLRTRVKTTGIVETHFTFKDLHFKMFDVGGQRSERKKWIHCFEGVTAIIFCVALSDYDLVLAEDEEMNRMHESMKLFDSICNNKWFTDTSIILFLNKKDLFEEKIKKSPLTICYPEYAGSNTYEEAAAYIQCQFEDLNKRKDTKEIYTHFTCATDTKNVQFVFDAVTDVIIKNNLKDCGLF
ERG Ets-DNA blk: blocks human ERG Ets domain binding to DNA; P11308; fluorescence polarization, His-ERG Ets domain / labelled DNA; Potency, µM (titrated, usually from 76.9 µM), most hits filed as inhibitors; actives 0.028% (n = 370,000); active means well fitted inhibition curve with a large enough effect in the polarisation, with a control signal flat; inconclusive means small, poorly fitted or top-dose-only effect, or effect the other way, or a change in a side signal; inactive means no such curve, though single readings can be large or run the other way; the % refers to the polarisation;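 further: polarization taken with two DNA probes labelled with fluorescein and Texas red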
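His-tagged ERG Ets domain (1 uM in the protein solution; 300mM KCl, 50mM Tris-HCl, 1mM EDTA, 1mM DTT, pH 7.5) received compound, then a probe mix of 5 nM fluorescein-DNA and 100nM Texas-615-DNA. Fluorescence polarization was read for both dyes.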
Menin-MLL FL inh: displaces fluorescein MLL peptide from human menin; Fluorescence polarization, fluorescein-MLL peptide displacement from menin; FP activity change, % at 61.4 µM; 290,000 tested, under 10 active; active means well fitted curve in the direction sought with a large enough effect in the polarisation, not every such curve was filed as active; inconclusive means small, poorly fitted or top-dose-only effect, or effect the other way, or a change in a side signal; inactive means no such curve, though single readings can be large or run the other way; the % refers to the polarisation
CXXC DNA block: inhibitors of human MLL CXXC domain-DNA interaction | Q03164 | MLL-CXXC / FITC-HOXA9 DNA fluorescence polarization | Potency, µM (doses to about 115 µM), actives largely listed as inhibitors | actives 0.037% (n = 290,000); active means well fitted inhibition curve with a large enough effect in the polarisation, with a control signal flat, not every such curve was filed as active; inconclusive means small, poorly fitted or top-dose-only effect, or effect the other way, or a change in a side signal; inactive means no such curve, though single readings can be large or run the other way; the % refers to the polarisation
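Steps: dispense CXXC domain solution (7 uM) → pin compounds or unlabeled HOX-A9 DNA control → 5 min ambient → add FLSN-HOX-A9 solution (50 nM) → spin → 30 min ambient → fluorescence polarization. Tris pH 7.5/NaCl/DTT/BSA buffer.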
MLL CXXC Fl: disrupts human MLL CXXC domain binding to DNA. Potency, µM (top dose mostly 345 µM), most hits filed as inhibitors. AID 624160. shares compounds with CXXC DNA block. actives 70% (n = 200). MLL CXXC-DNA binding, fluorescein FP; further: nearly all actives have a fitted effect of over 80% in size
MLL CXXC FP-TR: disrupts human MLL CXXC domain binding to DNA, Texas Red; shares compounds with CXXC DNA block; MLL CXXC-DNA binding, Texas Red fluorescence polarization; Potency, µM (doses to about 345 µM), hits mostly inhibitors; actives 40% (n = 200); further: nearly all actives have a fitted effect of over 75% in size
MLL CXXC HTRF: MLL CXXC-DNA interaction inhibition, HTRF readout; AID 624162; MLL CXXC-DNA binding, HTRF, biochemical; shares compounds with CXXC DNA block; actives 30% (n = 210); Potency, µM (doses to about 172 µM), usual class: inhibitors; further: nearly all actives have a fitted effect of over 80% in size
A number is an active result; – = inactive; ? = inconclusive; · = no result given; ! = not active in a repeat; [ ] = remark or other dose. Unless noted, the call rests on the fitted dose curve; in most records, active means well fitted inhibition curve with a large enough effect; inconclusive means small, poorly fitted or top-dose-only effect; inactive means no such curve, though single readings can be large or run the other way.

SMILES	Menin MLL FP TR	RGS12 GoLoco inh	ERG Ets-DNA blk	Menin-MLL FL inh	CXXC DNA block	MLL CXXC Fl	MLL CXXC FP-TR	MLL CXXC HTRF
O=C1/C(=N\S(=O)(=O)c2cccs2)C([n+]2cccc(Cc3ccccc3)c2)=C([O-])c2ccccc21	·	–	?	?	25.1µM	142µM	?	–
CCOC(=O)/C=C(\C)Sc1cc(O)c2ccccc2c1O	·	–	–	–	31.6µM	?	?	19.3µM
O=C(c1ccccc1F)N(Cc1cccnc1)Cc1cc2cc3c(cc2[nH]c1=O)OCCO3	–	–	–	–	–	·	·	·
O=C(Cn1ncc2c3ccccc3n(Cc3cccc(Cl)c3)c2c1=O)N1CCCCCC1	·	·	–	·	·	·	·	·
Cc1cc2oc3ccc(NCCCN4CCOCC4)cc3c(=O)c2cc1C	·	·	–	·	·	·	·	·
CC(C)C1OC2(C)OC(=N)C1(C#N)C(C#N)(C#N)C2c1ccccc1 (centres undefined)	–	–	–	?	17.8µM	89.5µM	44.8µM	–
Cc1cccc(OC(=O)CSc2nnc(-c3ccc4c(c3)OCO4)o2)c1C	·	·	–	·	·	·	·	·
CCOc1ccc(C2C(C#N)=C(N)SC(N)=C2C#N)cc1OC	–	–	·	?	?	·	·	·
Cc1cc(C)c2c(=O)n(CC(=O)NC3CCCC3)sc2n1	·	3.55µM	–	–	–	·	·	·
O=C(O)CCN1C(=O)/C(=C\c2cccc(OCC(=O)Nc3ccc(Cl)cc3)c2)SC1=S	·	–	–	–	?	?	142µM	–
CC(C)OC(=O)CC(=O)c1sc2nc3c(cc2c1N)CN(C)CC3	–	–	–	?	12.6µM	44.8µM	?	?
Cc1ccc(-c2nnc(SCC(=O)NCC3CCCO3)n2C)cc1 (centres undefined)	–	–	–	–	–	·	·	·
N#C/C(=C\c1cccs1)C(=O)c1ccccc1	·	–	–	–	?	–	113µM	–
O=C(O)c1ccc(S(=O)(=O)/N=C2\C=C(Nc3ccccc3F)C(=O)c3ccccc32)cc1	?	·	–	–	?	113µM	142µM	–
Nc1cc2c3c(cccc3c1)C(=O)N(CCN1CCCC1)C2=O	–	–	–	?	7.94µM	142µM	?	–
COc1cc(C=C2C(=O)c3ccccc3C2=O)cc(OC)c1OC	–	–	–	?	35.5µM	44.8µM	142µM	96.8µM
O=C(N/N=C/c1ccc(OCC(=O)N2CCCCC2)cc1)c1ccccc1	–	–	·	–	–	·	·	·
COc1ccc(Cn2ccnc2SCC(=O)Nc2cc(C(F)(F)F)ccc2Cl)cc1	·	·	–	·	·	·	·	·
CCCCCCn1c(=O)[nH]c2nc3cc(N)c(C)cc3nc2c1=O	–	–	–	–	–	·	·	·
CC(C)c1nnc(NC(=O)c2cc3cc(Br)ccc3oc2=O)s1	·	–	–	–	?	–	–	–
CCCN(CCC)C(=O)c1nn(C)c2c1CSc1ccc(C)cc1-2	·	·	–	·	·	·	·	·
CCn1c(CSc2nccn2C)nc2cc(C(=O)O)ccc21	?	15.8µM	?	?	?	·	·	·
COc1cccc2c1C(=O)c1c(O)c3c(c(O)c1C2=O)C[C@@](O)(C(C)=O)C[C@@H]3O[C@H]1C[C@H](N)[C@H](O)[C@H](C)O1	?	1.58µM	0.794µM	?	10µM	5.65µM	11.3µM	–
COC(=O)c1ccc(NC(=O)CC2C(=O)N(c3ccc(Cl)cc3)C(=O)N2Cc2ccco2)cc1 (centres undefined)	·	·	–	·	·	·	·	·
COCCCNC(=S)NNC(=O)c1cc(Cl)c(O)c(Cl)c1	·	–	–	–	?	·	·	–
SMILES	Menin MLL FP TR	RGS12 GoLoco inh	ERG Ets-DNA blk	Menin-MLL FL inh	CXXC DNA block	MLL CXXC Fl	MLL CXXC FP-TR	MLL CXXC HTRF
CO/N=C(/C(=O)N[C@@H]1C(=O)N2C(C(=O)O)=C(CSc3nc(C)c(CC(=O)O)s3)CS[C@H]12)c1csc(N)n1	–	·	·	–	–	·	·	·
O=C(Cn1c(=O)oc2cc(S(=O)(=O)NCc3ccccc3)ccc21)N(CCO)Cc1ccccc1	·	·	–	·	·	·	·	·
CCCC(=O)NC1CC(=O)N(c2ccc3c(c2)OCCO3)C1 (centres undefined)	·	·	–	·	·	·	·	·
COC1(OC)N=C(N)C2(C#N)C(c3ccccc3)NC(C)=CC12C#N (centres undefined)	–	–	–	–	–	·	·	·
COC(=O)c1c(C)[nH]c(C)c1-c1ccc(C)cc1	–	–	–	–	?	17.9µM	?	–
Cn1c(=O)c(Nc2ccc(Cl)cc2)c2c3c(cccc31)C(=O)c1ccccc1-2	–	14µM	–	?	?	·	·	·
Cc1cc(-c2ccc(N=Nc3c(S(=O)(=O)O)cc4cc(S(=O)(=O)O)cc(N)c4c3O)c(C)c2)ccc1N=Nc1c(S(=O)(=O)O)cc2cc(S(=O)(=O)O)cc(N)c2c1O	?	·	·	?	25.1µM	5.65µM	7.11µM	1.53µM
CCN(CC)CCOC(=O)c1ccc(NC(=O)c2cc3cccc(OC)c3oc2=O)cc1	·	·	–	·	·	·	·	·
Cc1cc(C)n(-c2nc3cc(Cl)ccc3nc2N2CCN(c3ccccc3F)CC2)n1	·	·	–	·	·	·	·	·
O=C(O)c1ccc(COc2ccccc2C=C2C(=O)c3ccccc3C2=O)cc1	–	–	–	–	17.8µM	17.9µM	56.5µM	76.9µM
CCC1OC2(C)OC(=N)C1(C#N)C(C#N)(C#N)C2c1ccccc1 (centres undefined)	–	–	?	–	–	·	·	·
CC1=C(c2ccc(C)cc2)S(=O)(=O)N(Cc2ccc(C(=O)Nc3ccc(F)cc3C)cc2)C1=O	·	·	–	·	·	·	·	·
O=C1COc2ccc(-c3cc(-c4ccc(F)cc4)c4c(n3)-c3ccccc3OC4)cc2N1	·	·	–	·	·	·	·	·
O=C(Nc1cccc(C(F)(F)F)c1)C1CCCN(c2ncccn2)C1 (centres undefined)	–	–	–	–	–	·	·	·
Cc1ccc(C(=O)Nc2ccc(S(=O)(=O)O)c3cc(S(=O)(=O)O)cc(S(=O)(=O)O)c23)cc1NC(=O)c1cccc(NC(=O)Nc2cccc(C(=O)Nc3cc(C(=O)Nc4ccc(S(=O)(=O)O)c5cc(S(=O)(=O)O)cc(S(=O)(=O)O)c45)ccc3C)c2)c1	–	–	·	–	7.94µM	20µM	22.5µM!	4.85µM
COc1ccc(C=C2C(=O)c3ccccc3C2=O)cc1O	?	–	–	–	?	·	·	·
CCN(CC)c1cc2c(cc1F)c(=O)c(S(=O)(=O)c1ccccc1)cn2Cc1ccccc1	·	·	–	·	·	·	·	·
O=S(=O)(NCc1ccc(Cl)cc1)c1ccc2[nH]c3c(c2c1)CCCC3	·	·	–	·	·	·	·	·
